The source of these data is PubChem BioAssay AID430 (Sanford-Burnham Center for Chemical Genomics, 2006).

Screen size: about 63,000 compounds; about 1,100 (1.7%) were called active. Cut-off read from the data, not from the text of the source: active = cytotoxicity above about 50%; inactive = the rest. The full list was thinned out, with actives kept by preference. Measured potencies and affinities stand elsewhere.

The nature of the experiment: HPDE-C7 pancreatic duct cell viability loss – fluorescence, HTS (AID 430).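 Note: cells exposed to compound for 48 hours before viability readout; 0% = vehicle and 100% = reference cytotoxic drug.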 The note with it: HPDE-C7 pancreatic duct cells viability, at 10 µM, active compounds read high.
For the molecule `COc1ccccc1NC(=O)N(Cc1ccco1)Cc1cc2c(C)ccc(C)c2[nH]c1=O`, the cytotoxicity was 22.4% (inactive).
With `CCS(=O)(=O)N1CCCC(C(=O)NCc2ccc3c(c2)OCO3)C1` (stereo not given), the cytotoxicity was -13.3% (inactive).
For `CCOCC(=O)Nc1nnc(Cc2ccc(OC)c(OC)c2)s1` the value was -11.9% (inactive).
The same measure for `CN(C)c1ccc(C2C=C(c3ccc(Cl)cc3OC(F)F)Nc3ncnn32)cc1` (stereo not given): 52.1% (active).
For `Cc1ccc(S(=O)(=O)Nc2ccc(S(=O)(=O)N3CCCC3)cc2)cc1` the value was 8.3% (inactive); for `COC(=O)c1ccc(Sc2ccc(C)cc2)c(N)c1`, 9.4% (inactive); for `Cc1ccc(NCC(O)C(O)C(O)CO)cc1C` (stereo not given), 53.3% (active).
`CC1Cc2ccccc2N1C(=O)c1ccc2c(c1)nnn2C` (stereo not given): the cytotoxicity was -5.8% (inactive).
Take `O=c1c2ccccc2nc(SCc2nnc(-c3ccccc3Br)o2)n1Cc1ccco1`: the cytotoxicity is 14.1% (inactive).
The same measure for `CCCCNc1ncnc2c1cnn2-c1ccc(Cl)cc1`: 72.3% (active); for `CCCCNS(=O)(=O)c1ccc2nc(SCC(=O)c3ccc(C#N)cc3)[nH]c2c1`: 5.7% (inactive); for `O=C(NCCCN1CCOCC1)c1cc2ccccc2oc1=O`: 3.1% (inactive).
For `O=C(NCc1ccc2c(c1)OCO2)c1ccc(-c2ccc(Cl)cc2)o1` the value was 53.5% (active); for `CC1CN(c2nc3ccccc3nc2C(C#N)C(=O)OC2CCCCC2)CC(C)O1` (stereo not given), -26.1% (inactive).
The same measure for `COC(=O)c1sc(NC(=O)c2ccco2)nc1C`: -3.5% (inactive).
Regarding `C=C(C)CSc1nnc(-c2ccccc2)n1N`, the cytotoxicity is -23.4% (inactive).
The same measure for `CCOc1ccc(OCC)c(S(=O)(=O)N2CCCCC2C)c1` (stereo not given): -8.3% (inactive).
The same measure for `O=C(COc1ccccc1)N(Cc1ccco1)C1CCS(=O)(=O)C1` (stereo not given): -19.1% (inactive); for `COc1ccccc1N(CC(=O)Nc1ccc2c(c1)OCO2)S(=O)(=O)c1ccccc1`: 7.5% (inactive); for `CCCCCn1c(CN2CCN(c3cccc(Cl)c3)CC2)nc2c1c(=O)[nH]c(=O)n2C`: 43.9% (inactive).
For `CN1CCN(CC#CC2(O)CCCCC2)CC1` the value was -31.9% (inactive); for `COc1ccc(S(=O)(=O)n2nc(OC(=O)c3c(-c4ccccc4Cl)noc3C)cc2N)cc1`, 63.1% (active); for `CC(=O)Oc1cc2c(C(C)=O)coc2c2ccccc12`, 4.5% (inactive).
For `Cc1cc(=O)[nH]c(SCc2cccc(Br)c2)n1`, the cytotoxicity was 2.7% (inactive).
`CCOc1ccc2[nH]c(=O)c(CN(Cc3ccco3)C(=O)c3ccc(Br)cc3)cc2c1`: the cytotoxicity was 22.7% (inactive).
The same measure for `CN(C)c1ccc(C(=O)Nc2nnc(-c3ccc(Cl)cc3)o2)cc1`: 31.7% (inactive).
The same measure for `O=C(O)CCC(=O)Nc1ccccc1C(=O)NC1CCCCC1`: -16.8% (inactive); for `Cc1ccnc(NC(=O)C2CCN(S(=O)(=O)c3cccc4nsnc34)CC2)c1`: -8.3% (inactive).
The same measure for `COc1ccccc1N1CCN(Cc2ccco2)CC1`: -25.7% (inactive).
As for `O=C(c1ccccc1)N(Cc1ccc(F)cc1)C1CCS(=O)(=O)C1` (stereo not given), the cytotoxicity is -9.7% (inactive).
